The source of these data is PubChem BioAssay.

The nature of assay [1]: compound effects on lung adenocarcinoma cell viability – A549, calcein-AM fluorescence, 48 h, basal, profiling panel (AID 1162). Conditions: higher = more signal.
Assay [2] is described as follows: compound effects on differentiated 3T3-L1 adipocyte viability – cell-based, 3T3-L1 adipocytes, calcein-AM fluorescence, 48 h, basal, profiling panel (AID 1163). To be noted: 3T3-L1 adipocytes viability, higher = more signal.
A short description of assay [3]: compound effects on hepatocellular carcinoma cell viability – HepG2, calcein-AM fluorescence, 48 h, basal, profiling panel (AID 1164). To be noted: higher = more signal.
A short description of assay [4]: compound effects on multiple myeloma cell viability – MM1S, calcein-AM fluorescence, 48 h, basal, profiling panel (AID 1165). Conditions: higher = more signal.
Assay [5] in a line: calcein-AM signal in unstimulated myeloma cells – cell-based, calcein-AM fluorescence, 48 h, PK04 Diversity Set, profiling panel (AID 1166).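 Note: cells grown under basal conditions without added stimulus.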 To be noted: RPMI8226 myeloma viability, higher = more signal.
The nature of assay [6]: JC-1 mitochondrial signal, unstimulated HepG2 cells – cell-based, JC-1 fluorescence, 24 h, 100 nL compound, profiling panel (AID 1167). Conditions: HepG2 mitochondrial potential, higher = more signal.
Assay [7] can be described thus: JC-1 mitochondrial signal, unstimulated adipocytes – cell-based, JC-1 fluorescence, 3T3-L1 adipocytes, 24 h, 100 nL compound, profiling panel (AID 1168). To be noted: JC-1 mitochondrial fluorescence, higher = more signal, called active from +8 up or from −8 down.
A short description of assay [8]: JC-1 mitochondrial signal, unstimulated myeloma cells – cell-based, JC-1 fluorescence, RPMI8226, 24 h, 100 nL compound, profiling panel (AID 1169). Conditions: JC-1 mitochondrial potential fluorescence, higher = more signal.
Assay [9] in a line: JC-1 mitochondrial signal, unstimulated MM1S myeloma – cell-based, JC-1 fluorescence, 24 h, 100 nL compound, profiling panel (AID 1170). Conditions: MM1S mitochondrial potential, higher = more signal.
The nature of assay [10]: resazurin metabolic signal in A549 cells – cell-based, resazurin fluorescence, 24 h, PK04 Diversity Set, profiling panel (AID 1171). To be noted: A549 viability, higher = more signal, called active from +8 up or from −8 down. (Resazurin is reduced to fluorescent resorufin, in cell work by metabolically active cells.)

The source made the active and inactive calls.
Note: test concentration not given here.

In the case of `COc1ccc(CCNC(=O)[C@@]2(c3ccc([N+](=O)[O-])cc3)CC(=O)N(C3CCCCC3)[C@@H]2c2ccc(CO)cc2I)cc1`, the z-score in assay [1] is 0.507; in assay [2], 0.969; in [3], -0.348; in assay [4], -2.41; in [5], -2.58; in [6], 1.31. Moreover, the z-score in assay [7] was 0.72 (inactive); in [8], -0.293; in assay [9], 0.379; in assay [10], -1.11 (inactive).
For the molecule `COCCCNC(=O)[C@@]1(Cc2ccccc2I)c2ccccc2C(=O)N(C2CCCCC2)[C@H]1c1ccc(CO)cc1`, the z-score was -0.126 in [1]; 0.2 in assay [2]; -0.335 in assay [3]; -0.339 in assay [4]; -0.0802 in assay [5]; 1.29 in assay [6]. The z-score in [7] is -0.276 (inactive); in assay [8], -0.794; in assay [9], -1.01; in assay [10] it was 1.59 (inactive).
As for `C=CC[C@@]1(C(=O)NCCCOC)N=C(c2ccc(OCCCO)cc2)O[C@@H]1c1ccccc1CN=[N+]=[N-]`, the z-score is -0.287 in [1]; 0.532 in assay [2]; 0.569 in assay [3]; -0.459 in assay [4]; -0.885 in [5]; 2.5 in assay [6]. Further, the z-score in assay [7] was 0.738 (inactive); in assay [8] it was -0.728; in assay [9] it was 0.0149; in [10], 0.41 (inactive).
`CC(C)C[C@H]1NC(=O)CNC(=O)[C@@]23C(=O)N[C@@H](Cc4ccccc4)C2[C@H](C)[C@@]2(C)O[C@H]2C3/C=C/C/C=C\CNC1=O` (stereo not given in full): the z-score was -0.518 in assay [1]; 0.535 in assay [2]; -0.899 in assay [3]; -0.101 in [4]; -0.0815 in assay [5]; -0.561 in assay [6]. Moreover, the z-score was 0.451 (inactive) in assay [7], -0.469 in assay [8], -0.112 in assay [9] and 0.478 (inactive) in assay [10].
Consider `[N-]=[N+]=NCc1ccccc1[C@H]1OC(c2ccc(OCCCO)cc2)=N[C@@]1(Cc1ccccc1N=[N+]=[N-])C(=O)O`, for which the z-score in [1] is -0.374; in assay [2], -1.69; in assay [3], 0.312; in assay [4], -0.934; in [5], -0.984; in assay [6] it was -2.04. The z-score in [7] is 0.0914 (inactive); in assay [8], -0.763; in assay [9], -0.596; in assay [10], 0.216 (inactive).
Consider `COc1ccc(CCNC(=O)[C@@]2(C)c3ccccc3C(=O)N(Cc3ccc(OC(F)(F)F)cc3)[C@H]2c2ccc(CO)cc2)cc1`, for which the z-score was 0.109 in assay [1]; 0.965 in assay [2]; -0.0665 in [3]; -2.23 in assay [4]; -2.3 in assay [5]; 2.56 in assay [6]. Further, the z-score in [7] is 0.434 (inactive); in assay [8], -0.114; in assay [9], 0.0946; in assay [10], 2.43 (inactive).
On to `COCCCNC(=O)[C@@]1(Cc2ccccc2I)c2ccccc2C(=O)N(Cc2ccccc2C(F)(F)F)[C@H]1c1ccc(CO)cc1`, for which the z-score was -0.369 in [1]; -0.884 in [2]; -0.305 in assay [3]; -1.14 in [4]; -1.61 in assay [5]; 0.405 in [6]. In addition, the z-score in assay [7] is -1.19 (inactive); in assay [8], -0.578; in assay [9] it was -0.553; in assay [10], 1.77 (inactive).
`COC(=O)[C@@]1(Cc2ccccc2)[C@H]2c3cc(C(=O)N(C)C)n(Cc4nc5ccccc5[nH]4)c3C[C@H]2CN1C(=O)c1ccccc1`: the z-score was 0.173 in assay [1]; -0.232 in assay [2]; 0.858 in [3]; -0.013 in assay [4]; -0.191 in assay [5]; -0.3 in assay [6]. Moreover, the z-score in [7] is 0.385 (inactive); in assay [8], -0.303; in assay [9], -0.701; in assay [10], 0.0716 (inactive).
As for `CCCN1C(=O)[C@@]2(c3ccc([N+](=O)[O-])cc3)CC(=O)N(C3CCCCC3)[C@@H]2c2ccc(CO)cc21`, the z-score is -0.522 in assay [1]; -0.952 in [2]; -0.574 in assay [3]; -0.679 in assay [4]; -0.173 in assay [5]; -1.19 in [6]. Besides, the z-score in [7] is -0.626 (inactive); in assay [8], -0.696; in [9], -0.868; in assay [10], -0.291 (inactive).
Regarding `O=C1O[C@H](c2ccccc2)[C@H](c2ccccc2)N2[C@H]1[C@@H](C(=O)O)[C@]1(C(=O)Nc3ccc(C#CC4(O)CCCCCC4)cc31)[C@H]2c1ccccc1OCCO`, the z-score in assay [1] was 0.631; in assay [2], 0.0596; in [3] it was -0.0165; in [4] it was -3.38; in assay [5], -4.15; in assay [6], -2.61. The z-score is -0.521 (inactive) in assay [7], -0.911 in [8], -0.681 in assay [9] and 0.95 (inactive) in [10].
Take `CC1C2C(CCCO)=CC(C3C(=O)N(C)C(=O)C23)N1Cc1cccc(OC(F)(F)F)c1` (stereo not given): the z-score in assay [1] is -0.45; in assay [2] it was 0.924; in assay [3], -0.399; in assay [4] it was -0.83; in [5], -0.423; in assay [6], 0.779. The z-score is 0.0323 (inactive) in assay [7], 0.258 in [8], 0.675 in [9] and -0.791 (inactive) in assay [10].
For the molecule `C=C[C@@H](CO)NS(=O)(=O)c1ccc(Br)cc1`, the z-score in assay [1] is 2.03; in [2], 0.935; in assay [3], 2.23; in [4], 0.855; in [5], 1.05; in assay [6], 0.631. Also, the z-score in assay [7] was 0.369 (inactive); in assay [8], 0.133; in [9] it was 0.993; in [10] it was 2.35 (inactive).
For `C=CCOC(=O)[C@H]1[C@@H]2C(=O)O[C@@H](c3ccccc3)[C@@H](c3ccccc3)N2[C@@H](c2ccc(OCCOC(=O)[C@H]3C[C@H]4C(=O)NCC(=O)N4[C@H]3c3ccc(O)cc3)cc2)[C@]12C(=O)Nc1ccccc12`, the z-score is -0.759 in assay [1]; 0.645 in assay [2]; -1.05 in [3]; 0.117 in assay [4]; -0.259 in assay [5]; -1.42 in assay [6]. In addition, the z-score in assay [7] was 0.962 (inactive); in [8], -0.356; in assay [9], -0.821; in assay [10] it was 0.729 (inactive).
Turning to `COc1c(C)cc(-c2nc(-c3ccccc3)c3c(c2C)CO[Si]3(C(C)C)C(C)C)cc1C`, the z-score in assay [1] is -0.926; in [2], -1.12; in assay [3], -0.518; in assay [4] it was -0.532; in assay [5] it was -0.931; in assay [6], -0.175. Moreover, the z-score is -1.19 (inactive) in [7], 0.379 in [8], -0.294 in assay [9] and 1.44 (inactive) in [10].
As for `C=CCN1C(=O)[C@@]2(O[C@@H](CCO)[C@H]([Si](C)(C)c3ccc(OC)cc3)[C@H]2C)c2cc(N3CCCCC3=O)ccc21`, the z-score in [1] was -0.816; in [2], 0.146; in assay [3] it was -4.51; in assay [4] it was -2.69; in assay [5] it was -4.05; in [6], -1.44. In addition, the z-score in assay [7] was -0.0545 (inactive); in assay [8] it was -1.01; in [9], -1.75; in [10] it was -2.04 (inactive).
